The text below walks through data of PubChem BioAssay (EPA / NIEHS).

Read-out in assay [1]: Interleukin-8 (IL8), CXCL8 (gene 3576)
Kind of assay: BSK_CASM3C_IL8: BioMAP Diversity Plus: CASM3C Assay for Interleukin-8 (IL8) Biomarker Activity (AID 2283042).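 Further: IL-8 protein level quantified by ELISA.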 Conditions: primary human coronary artery smooth muscle cells; actives raise or lower the signal.

Read-out in assay [2]: Human Leukocyte Antigen - DR isotype (HLADR), HLA-DRA (gene 3122)
Kind of assay: BSK_CASM3C_HLADR: BioMAP Diversity Plus: CASM3C Assay for Human Leukocyte Antigen - DR isotype (HLADR) Biomarker Activity (AID 2283043).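 Further: cell-surface HLA-DR protein level quantified by ELISA.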 To be noted: primary human coronary artery smooth muscle cells; actives raise or lower the signal.

Read-out in assay [3]: Macrophage colony-stimulating factor (MCSF), CSF1 (gene 1435)
Briefly: BSK_CASM3C_MCSF: BioMAP Diversity Plus: CASM3C Assay for Macrophage colony-stimulating factor (MCSF) Biomarker Activity (AID 2283044).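 Further: M-CSF protein amount quantified by ELISA after 24 h exposure.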 Conditions: primary human coronary artery smooth muscle cells; actives raise or lower the signal.

Read-out in assay [4]: Low-density lipoprotein receptor (LDLR), LDLR (gene 3949)
Briefly: BSK_CASM3C_LDLR: BioMAP Diversity Plus: CASM3C Assay for Low-density lipoprotein receptor (LDLR) Biomarker Activity (AID 2283045).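 Further: LDLR protein level on the cell surface quantified by ELISA.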 Conditions: primary human coronary artery smooth muscle cells; actives raise or lower the signal.

Read-out in assay [5]: Monocyte Chemoattractant Protein-1 (MCP1), CCL2 (gene 6347)
Kind of assay: BSK_CASM3C_MCP1: BioMAP Diversity Plus: CASM3C Assay for Monocyte Chemoattractant Protein-1 (MCP1) Biomarker Activity (AID 2283046).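 Further: MCP-1 level quantified by ELISA 24 h after dosing.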 Conditions: primary human coronary artery smooth muscle cells; actives raise or lower the signal.

Assay [6] is described as follows: BSK_CASM3C_Proliferation: Cell Proliferation Assessment in the BioMAP Diversity Plus: CASM3C Assay (AID 2283047).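 Further: sulforhodamine B total protein stain as relative cell number at 560 nm; sub-confluent cells exposed 48 h before staining; fitted both ways against DMSO so gain or loss of cell number.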 Conditions: primary human coronary artery smooth muscle cells.
Read-out in assay [7]: Monokine induced gamma interferon (MIG), CXCL9 (gene 4283)
Briefly: BSK_CASM3C_MIG: BioMAP Diversity Plus: CASM3C Assay for Monokine induced gamma interferon (MIG) Biomarker Activity (AID 2283048).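 Further: MIG protein level measured by ELISA.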 Conditions: primary human coronary artery smooth muscle cells; actives raise or lower the signal.

Read-out in assay [8]: serum amyloid A (SAA), SAA1 (gene 6288)
Briefly: BSK_CASM3C_SAA: BioMAP Diversity Plus: CASM3C Assay for serum amyloid A (SAA) Biomarker Activity (AID 2283049).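 Further: SAA protein level quantified by ELISA.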 Conditions: primary human coronary artery smooth muscle cells; actives raise or lower the signal.

A short description of assay [9]: BSK_CASM3C_SRB: Viability Assessment in the BioMAP Diversity Plus: CASM3C Assay (AID 2283050).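 Further: total protein by SRB staining as cytotoxicity measure in parallel cultures.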 Conditions: primary human coronary artery smooth muscle cells.
Read-out in assay [10]: Thrombomodulin, THBD (gene 7056)
Briefly: BSK_CASM3C_Thrombomodulin: BioMAP Diversity Plus: CASM3C Assay for Thrombomodulin Biomarker Activity (AID 2283051).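 Further: thrombomodulin protein level measured by ELISA 24 h after dosing.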 To be noted: primary human coronary artery smooth muscle cells; actives raise or lower the signal.

Read-out in assay [11]: Tissue Factor, F3 (gene 2152)
Briefly: BSK_CASM3C_TissueFactor: BioMAP Diversity Plus: CASM3C Assay for Tissue Factor Biomarker Activity (AID 2283052).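 Further: cell surface tissue factor protein level read by ELISA.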 Conditions: primary human coronary artery smooth muscle cells; actives raise or lower the signal.

Read-out in assay [12]: Interferon-gamma inducible Protein 10 (IP10), CXCL10 (gene 3627)
Briefly: BSK_hDFCGF_IP10: BioMAP Diversity Plus: hDFCGF Assay for Interferon-gamma inducible Protein 10 (IP10) Biomarker Activity (AID 2283053). Conditions: primary human foreskin fibroblasts; actives raise or lower the signal. The gist of the method: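 Human foreskin fibroblast primary cells (hDFCGF system) were dosed with chemical and assayed at 24 h; IP-10 measured by ELISA. Activity fitted bidirectionally relative to DMSO negative control as baseline.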

Read-out in assay [13]: Urokinase-type plasminogen activator receptor (uPAR), PLAUR (gene 5329)
Kind of assay: BSK_CASM3C_uPAR: BioMAP Diversity Plus: CASM3C Assay for Urokinase-type plasminogen activator receptor (uPAR) Biomarker Activity (AID 2283054).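 Further: cell-surface uPAR protein level quantified by ELISA.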 Conditions: primary human coronary artery smooth muscle cells; actives raise or lower the signal.

Read-out in assay [14]: Vascular cell adhesion molecule 1 (VCAM1), VCAM1 (gene 7412)
Briefly: BSK_CASM3C_VCAM1: BioMAP Diversity Plus: CASM3C Assay for Vascular cell adhesion molecule 1 (VCAM1) Biomarker Activity (AID 2283055).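 Further: VCAM-1 protein level quantified by ELISA on the cells.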 Conditions: primary human coronary artery smooth muscle cells; actives raise or lower the signal.

Read-out in assay [15]: Collagen III, COL3A1 (gene 1281)
Briefly: BSK_hDFCGF_CollagenIII: BioMAP Diversity Plus: hDFCGF Assay for Collagen III Biomarker Activity (AID 2283056). To be noted: primary human foreskin fibroblasts; actives raise or lower the signal. The gist of the method:
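Response relative to DMSO, fitted in both directions, reflects ELISA-measured collagen III in human primary skin fibroblasts 24 h after compound addition.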

Read-out in assay [16]: Epidermal growth factor receptor (EGFR), EGFR (gene 1956)
Briefly: BSK_hDFCGF_EGFR: BioMAP Diversity Plus: hDFCGF Assay for Epidermal growth factor receptor (EGFR) Biomarker Activity (AID 2283057). Conditions: primary human foreskin fibroblasts; actives raise or lower the signal. The method in brief: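 Primary human foreskin fibroblasts were exposed to compound for 24 h, after which cell-surface EGFR was quantified by ELISA. Activity was fitted bidirectionally against the DMSO negative control as baseline.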

Read-out in assay [17]: Interleukin-8 (IL8), CXCL8 (gene 3576)
Briefly: BSK_hDFCGF_IL8: BioMAP Diversity Plus: hDFCGF Assay for Interleukin-8 (IL8) Biomarker Activity (AID 2283058). To be noted: primary human foreskin fibroblasts; actives raise or lower the signal. The gist of the method:
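Fibroblast monolayers (human foreskin, hDFCGF) received test chemical for 24 h before ELISA detection of IL-8; either increases or decreases relative to DMSO count as activity.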

Assay [18] in a line: BSK_hDFCGF_Proliferation: Cell Proliferation Assessment in the BioMAP Diversity Plus: hDFCGF Assay (AID 2283059).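 Further: curves fitted for both rise and fall of signal versus DMSO baseline.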 To be noted: primary human foreskin fibroblasts. The method in brief: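 Steps: dose primary human dermal fibroblasts (foreskin); […] fix in 10% TCA; stain with 0.1% SRB; read 560 nm; fit gain or loss of signal against DMSO.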
Read-out in assay [19]: Macrophage colony-stimulating factor (MCSF), CSF1 (gene 1435)
Briefly: BSK_hDFCGF_MCSF: BioMAP Diversity Plus: hDFCGF Assay for Macrophage colony-stimulating factor (MCSF) Biomarker Activity (AID 2283060). To be noted: primary human foreskin fibroblasts; actives raise or lower the signal. The gist of the method:
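fibroblasts (human foreskin, primary), 24 h post-dose; M-CSF by ELISA; bidirectional fit, DMSO = baseline.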

The nature of assay [20]: BSK_hDFCGF_SRB: Viability Assessment in the BioMAP Diversity Plus: hDFCGF Assay (AID 2283061).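 Further: cells exposed to compound for 24 h before the read.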 To be noted: primary human foreskin fibroblasts. The method in brief:
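SRB-based viability read on primary human skin fibroblasts at 24 h: TCA fixation, 0.1% dye, 560 nm. Gain or loss of signal is fitted against the DMSO negative control.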

The structures appear in SMILES notation. Calls of active or inactive are those of the source. How the source made its calls: active means hit-call score of the fitted dose curve at least 0.9, where 1 is the maximum; inactive means score below 0.9.

Regarding `O=Cc1ccccc1C=O`, the result in assay [1], in [2], in assay [3], in assay [4], in [5] and in assay [6] was inactive. Moreover, the result in assay [7], in assay [8], in assay [9], in assay [10], in assay [11] and in [12] was inactive. Moreover, the result in assay [13], in assay [14], in [15], in assay [16], in [17] and in assay [18] was inactive. For the same compound, the outcome in assay [19] and in assay [20] was inactive.

For the compound `CCN(CC)CCOc1ccc(C(=C(Cl)c2ccccc2)c2ccccc2)cc1`, the AC50 (in general, the concentration at which the activity in the assay is half-maximal) in [1] is 32 µM (active); in assay [2] it was 23.9 µM (active); in [3], 26.2 µM (active); in [4], 30.6 µM (active); in assay [5] it was 33 µM (active); in assay [6], 15 µM (active). In addition, the AC50 was 31.5 µM (active) in [7]; 25.9 µM (active) in assay [8]; 28 µM (active) in [9]; 31.8 µM (active) in assay [11]; 14.4 µM (active) in assay [12]; 31.1 µM (active) in [13]. The concentration at half-maximal activity (AC50) is 31.6 µM (active) in assay [14]; 12.1 µM (active) in assay [15]; 13 µM (active) in assay [17]; 0.123 µM (active) in assay [18]; 10.4 µM (active) in [19]; 11.6 µM (active) in assay [20]. Also, the result in [10] and in assay [16] was inactive.

Consider `NC(=Nc1ccccc1)Nc1ccccc1`, for which the result in assay [1], in assay [2], in assay [4], in assay [5], in assay [6] and in [7] was inactive. Moreover, the result in assay [8], in assay [9], in assay [10], in assay [11], in assay [12] and in assay [13] was inactive. Besides, the outcome in assay [14], in assay [15], in assay [16], in assay [17] and in assay [20] was inactive. For the same compound, the AC50 in [3] is 3.97 µM (active); in assay [18] it was 30.3 µM (active); in assay [19], 9.15 µM (active).

Turning to `CCC(C)N(C)C(=O)c1cc2ccccc2c(-c2ccccc2Cl)n1` (stereo not given), the result in assay [1], in assay [2], in [3], in assay [4], in [5] and in assay [6] was inactive. Moreover, the result in assay [7], in assay [8], in assay [9], in assay [10], in assay [11] and in assay [12] was inactive. The outcome in assay [13], in [14], in [15], in assay [16], in assay [17] and in assay [18] was inactive. In addition, the outcome in assay [19] and in [20] was inactive.

With `c1ccc2occc2c1`, the result in assay [1], in assay [2], in assay [3], in [4], in assay [5] and in assay [6] was inactive. The result in [7], in assay [8], in assay [9], in assay [10], in assay [11] and in assay [12] was inactive. In addition, the result in [13], in assay [14], in assay [15], in assay [16], in assay [17] and in [18] was inactive. Also, the result in assay [19] and in [20] was inactive.

Consider `CCCCCCC(CCCCCCCCCCC(=O)OCC(COC(C)=O)OC(C)=O)OC(C)=O` (stereo not given), for which the result in [1], in assay [2], in assay [3], in [4], in [5] and in [6] was inactive. For the same compound, the result in [7], in [8], in [9], in assay [10], in assay [11] and in assay [12] was inactive. The outcome in assay [13], in assay [14], in assay [16], in assay [17], in assay [19] and in assay [20] was inactive. In addition, the AC50 is 2.73 µM (active) in [15] and 3.11 µM (active) in assay [18].

In the case of `CO[C@@H]1COCC[C@@H]1N[C@@H]1CC[C@@](C(=O)N2CCc3ncc(C(F)(F)F)cc3C2)(C(C)C)C1`, the outcome in assay [1], in assay [2], in assay [3], in assay [4], in assay [5] and in assay [6] was inactive. Besides, the outcome in assay [7], in [8], in [9], in assay [10], in assay [11] and in assay [12] was inactive. Also, the result in [13], in [14], in assay [15], in assay [16], in [17] and in assay [18] was inactive. Further, the result in assay [19] and in assay [20] was inactive.
